These results are taken from PubChem BioAssay (NCATS).

Unmarked numbers belong to inactive results. Inconclusive results are not listed. The source made the active and inactive calls. Unless noted, the call rests on the fitted dose curve; in most records, active means well fitted curve in either direction with a large enough effect (not every such curve was filed as active); inconclusive means small, poorly fitted or top-dose-only effect, or another doubt; inactive means flat fitted curve, though single readings scatter. Bounds are passed on as bounds.

In experiment [1] the target is Lysosomal acid glucosylceramidase (Homo sapiens) (UniProt P04062). In words: Glucocerebrosidase-p2 (AID 348; in the data active means potency below about 10 µM; further: potency means the concentration at half of the fitted maximal effect). Particulars: purified GBA, blue fluorogenic substrate, 40 min. A digest of the protocol: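 Normal human glucocerebrosidase (0.2 nM) with blue fluorogenic substrate (80 uM final) in citrate/phosphate pH 5.9 with 10mM sodium taurocholate, 0.01% tween-20; 40 min RT, NaOH/glycine stop; fluorescence Ex 365/Em 440; AC50 from a titration from 0.6 nM upwards.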

Experiment [2] is described as follows: AP1 Signaling Pathway (AID 357).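 Further: ME-180 reporter cells stimulated with EGF at its EC50 level; on the % scale 0 is the no-effect control and ±100 the full control effect.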 Particulars: ME-180 AP-1-bla reporter, EGF-induced, beta-lactamase ratio, 5 h; at 7.69 µM (top of the series) unless noted. A digest of the protocol:
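In this screen, ME-180 cells in Opti-MEM with 0.5% dialyzed FBS received EC50 EGF and compound titrations for 5 h. AP-1 reporter beta-lactamase was detected via CCF4 ratio, giving AC50 for positive and negative modulators.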

The target of experiment [3] is Cytochrome P450 1A2 (Homo sapiens) (UniProt P05177). In words: p450-cyp1a2 (AID 410; calls by dose curve; further: potency means the concentration at half of the fitted maximal effect). The note with it: recombinant CYP1A2, luciferin-ME demethylation, luminescence; series mostly up to 11.4 µM. A digest of the protocol:
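O-Demethylation of luciferin 6' methyl ether by human CYP1A2 is monitored as luciferase luminescence. Substrate sits at Km (100uM); enzyme is 20nM. Values are scaled to 57 uM furafylline as maximal inhibition.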

Experiment [4] is described as follows: NFAT Signaling Pathway (AID 444).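 Further: carbachol stimulus at about its EC50 of 1 µM final; on the % scale 0 is the no-effect control and ±100 the full control effect.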 Particulars: Jurkat NFAT-bla M1, carbachol, beta-lactamase ratio, 5 h; at 7.69 µM (top of the series) unless noted. A digest of the protocol:
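Read-out: CCF4 FRET ratio (460 nm/530 nm) after 1 h RT dye loading, used for %activity and AC50 from titration series. Cells: Jurkat NFAT-β-lactamase/M1 line, treated with compound plus 1 uM carbachol for 5 h, 37 °C.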

The target of experiment [5] is Glucocorticoid receptor (Homo sapiens) (UniProt P04150). In words: GR-GFP Redistribution (AID 450;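 active means compounds whose dose series gives a full or clear partial fitted curve of increased nuclear translocation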; further: potency means the concentration at half of the fitted maximal effect). Particulars: U2OS GR-GFP nuclear translocation, laser cytometry, 2 h.
Experiment [6] has the same target. The experiment in a line: GR-EFC Redistribution (AID 451; calls by dose curve; further: potency means the concentration at half of the fitted maximal effect). Particulars: CHO-K1 GR-EFC translocation, beta-gal luminescence, 2 h. A digest of the protocol:
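Translocation of GR-ED fusion to nuclear EA restores b-gal, read by luminescence after 1 h room-temperature detection. Engineered CHO-K1 biosensor cells, 1,000/well, exposed 2 h at 37 C to titrations up to 46 uM final.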

The target in experiment [7] is 3',5'-cyclic-AMP phosphodiesterase 4B (Homo sapiens) (UniProt Q07343). In words: qHTS Assay for Inhibitors of PDE-IV (AID 607; active means well fitted activation curve with a large enough effect in the main read-out, with a control signal flat, not every such curve was filed as active; further: % of control where 0% means no effect). Particulars: HEK293 ACTOne CNG channel cells, membrane potential fluorescence; series mostly up to 22.9 µM. A digest of the protocol: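 Cell-based read-out of cAMP via a modified cyclic nucleotide-gated channel and membrane potential dye (535/590 nm) in HEK293 cells expressing PDE4 endogenously. Compounds tested up to 22.9 uM final; 100 uM RO 20-1724 reference.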

Experiment [8] deals with Cytochrome P450 2C9 (Homo sapiens) (UniProt P11712). The experiment in a line: qHTS Assay for Inhibitors and Substrates of Cytochrome P450 2C9 (AID 883; active means well fitted curve in the direction sought with a large enough effect; an effect the other way counts as inactive or inconclusive; further: potency means the concentration at half of the fitted maximal effect; nearly all actives have a fitted effect of over 60% in size). Particulars: recombinant CYP2C9, luciferin-H luminescence, 60 min; series mostly up to 11.4 µM. A digest of the protocol:
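Luminescent read-out of deoxyluciferin hydroxylation, normalized to 57uM sulphaphenazole (AC100). Reaction: 10nM enzyme, 100uM Luciferin-H (equal to KM), 25mM KPO4, 10 min compound preincubation, then 60 min with NADPH regeneration, both at 37C.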
On the technique in general: qHTS replaces the single test concentration by a dilution series.

A short description of experiment [9]: qHTS Assay for Identification of Small Molecule Agonists for Hypoxia Response Element Signaling Pathway (AID 914; active means well fitted activation curve with a large enough effect in the signal ratio, with a control signal flat, not every such curve was filed as active; the % refers to the signal ratio; further: potency means the concentration at half of the fitted maximal effect; on activation: % of control where 0% means no effect). Particulars: ME-180 HRE-bla reporter, beta-lactamase ratio, CoCl2, 17 h; activation: active compounds read high. A digest of the protocol: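 In Opti-MEM containing 0.5% dialyzed FBS and 10 mM HEPES, ME-180 HRE-bla cells received a compound titration and EC50 CoCl2. They were incubated 17 hours, then CCF4-loaded 2.5 hours at room temperature before ratio reading.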

The nature of experiment [10]: Stat Signaling Pathway (AID 446).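 Further: ME-180 cervical cancer cells given 40 pM IL-6 alongside compound; SIE-controlled beta-lactamase reporter measured as 460/530 nm FRET emission ratio; on the % scale 0 is the no-effect control and ±100 the full control effect.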 Particulars: ME-180 (cervical carcinoma) SIE beta-lactamase reporter, IL-6 stimulated, 5 h; at 7.69 µM (top of the series) unless noted. A digest of the protocol:
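FRET read-out (405 nm excitation, 460/530 nm emission) of a beta-lactamase reporter under a STAT-inducible element in ME-180 cervical carcinoma cells. Cells with compound receive 40 pM IL-6 for 5 h. Values are normalised to AC90 stimulation and AC90 JAK-inhibitor controls.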

For experiment [11], the target named is Mitogen-activated protein kinase 10 (Mus musculus) (UniProt Q61831). The experiment in a line: JNK3 AlphaScreen Assay (AID 530).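 Further: kinase came from lysate of stimulated human HepG2 cells; signal reports phosphorylation of biotinylated GST-cJun 1-79 at Ser73 with 10 µM ATP; on the % scale 0 is the no-effect control and ±100 the full control effect.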 The note with it: JNK3 lysate, c-Jun phosphorylation; series mostly up to 11.4 µM. A digest of the protocol:
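qHTS titrations with 15 min compound pre-incubation before adding ATP (10 uM final). Read-out: AlphaScreen of Ser73-phosphorylated biotin-GST-cJun using HepG2 lysate JNK3 activated by IL-1β and TNFα.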
Background: In Alpha technology, singlet oxygen from a donor bead excites a nearby acceptor bead.

The target of experiment [12] is Cytochrome P450 3A4 (Homo sapiens) (UniProt P08684). The experiment in a line: qHTS Assay for Activators of Cytochrome P450 3A4 (AID 885; active means well fitted curve in the direction sought with a large enough effect; an effect the other way counts as inactive or inconclusive; further: nearly all actives have a fitted effect of over 65% in size). The note with it: recombinant CYP3A4, Luciferin-PPXE luminescence, 60 min; series mostly up to 11.4 µM. A digest of the protocol:
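Luminescent readout of luciferin formed from 25 uM Luciferin-PPXE (KM level) by 20 nM CYP3A4 in 200 mM KPO4, with 60 min NADPH-driven reaction at room temperature after 10 min compound exposure. Ketoconazole (57 uM) defined 100% inhibition.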

Experiment [13] concerns the target Cytochrome P450 2C19 (Homo sapiens) (UniProt P33261). The experiment in a line: qHTS Assay for Inhibitors and Substrates of Cytochrome P450 2C19 (AID 899; active means well fitted curve in the direction sought with a large enough effect; an effect the other way counts as inactive or inconclusive; further: potency means the concentration at half of the fitted maximal effect; nearly all actives have a fitted effect of over 60% in size). The note with it: recombinant CYP2C19, luciferin-H EGE luminescence; series mostly up to 11.4 µM. A digest of the protocol:
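Luminescence readout of luciferin formed from 10uM Luciferin-H EGE (KM level) by 5 nM CYP2C19 in 50mM KPO4. 60 min NADPH-driven reaction at 37C after 10 min compound preincubation; data scaled to 57uM ketoconazole inhibition.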

Cytochrome P450 1A2 (Homo sapiens), sequence (P05177 whole entry, looked up): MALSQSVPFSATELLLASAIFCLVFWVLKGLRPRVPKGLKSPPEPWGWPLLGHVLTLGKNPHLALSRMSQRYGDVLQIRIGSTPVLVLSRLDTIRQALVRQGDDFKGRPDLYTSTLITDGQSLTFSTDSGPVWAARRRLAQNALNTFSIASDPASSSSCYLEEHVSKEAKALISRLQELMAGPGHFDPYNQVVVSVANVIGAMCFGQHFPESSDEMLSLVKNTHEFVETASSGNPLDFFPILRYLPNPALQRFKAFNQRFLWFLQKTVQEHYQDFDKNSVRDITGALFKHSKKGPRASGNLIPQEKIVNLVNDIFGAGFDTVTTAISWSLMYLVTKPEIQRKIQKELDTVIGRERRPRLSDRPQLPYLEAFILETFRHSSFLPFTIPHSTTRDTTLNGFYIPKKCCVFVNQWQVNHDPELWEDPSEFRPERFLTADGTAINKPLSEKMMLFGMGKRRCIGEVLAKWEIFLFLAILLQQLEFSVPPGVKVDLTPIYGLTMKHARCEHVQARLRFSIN
3',5'-cyclic-AMP phosphodiesterase 4B (Homo sapiens), sequence (Q07343 whole entry, looked up): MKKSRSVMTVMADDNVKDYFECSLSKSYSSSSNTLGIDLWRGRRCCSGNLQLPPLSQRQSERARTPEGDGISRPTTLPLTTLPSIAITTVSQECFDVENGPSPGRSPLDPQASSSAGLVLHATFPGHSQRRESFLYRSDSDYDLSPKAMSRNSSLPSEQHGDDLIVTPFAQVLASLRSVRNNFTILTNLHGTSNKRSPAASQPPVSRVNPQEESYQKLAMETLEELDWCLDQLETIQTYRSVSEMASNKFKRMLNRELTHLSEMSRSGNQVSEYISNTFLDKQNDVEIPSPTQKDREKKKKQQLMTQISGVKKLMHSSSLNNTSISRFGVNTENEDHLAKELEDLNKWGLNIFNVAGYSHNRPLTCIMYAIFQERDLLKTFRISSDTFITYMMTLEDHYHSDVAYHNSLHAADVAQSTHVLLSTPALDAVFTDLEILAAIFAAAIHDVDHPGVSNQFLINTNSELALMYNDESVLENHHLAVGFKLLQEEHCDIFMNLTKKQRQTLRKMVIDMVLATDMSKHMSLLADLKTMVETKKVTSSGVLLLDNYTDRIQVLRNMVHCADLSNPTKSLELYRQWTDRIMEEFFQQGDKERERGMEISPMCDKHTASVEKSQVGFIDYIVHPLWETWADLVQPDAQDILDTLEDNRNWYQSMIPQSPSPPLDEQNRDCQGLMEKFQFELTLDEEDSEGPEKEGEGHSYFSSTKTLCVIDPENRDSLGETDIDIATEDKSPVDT
Lysosomal acid glucosylceramidase (Homo sapiens), sequence (P04062 whole entry, looked up): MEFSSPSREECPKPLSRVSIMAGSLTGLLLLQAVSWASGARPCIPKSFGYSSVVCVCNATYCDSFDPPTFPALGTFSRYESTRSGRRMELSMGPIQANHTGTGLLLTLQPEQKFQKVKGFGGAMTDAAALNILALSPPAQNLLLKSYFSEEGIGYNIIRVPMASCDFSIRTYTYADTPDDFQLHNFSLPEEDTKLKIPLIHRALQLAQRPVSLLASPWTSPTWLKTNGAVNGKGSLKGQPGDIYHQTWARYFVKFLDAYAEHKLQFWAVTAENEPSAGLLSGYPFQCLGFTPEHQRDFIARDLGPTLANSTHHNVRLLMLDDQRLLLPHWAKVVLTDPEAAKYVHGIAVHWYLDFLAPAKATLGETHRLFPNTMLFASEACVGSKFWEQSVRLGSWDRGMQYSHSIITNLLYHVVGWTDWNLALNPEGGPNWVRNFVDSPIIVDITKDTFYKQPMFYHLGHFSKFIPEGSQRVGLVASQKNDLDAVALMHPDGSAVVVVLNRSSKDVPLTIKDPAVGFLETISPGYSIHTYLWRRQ
Glucocorticoid receptor (Homo sapiens), sequence (P04150 whole entry, looked up): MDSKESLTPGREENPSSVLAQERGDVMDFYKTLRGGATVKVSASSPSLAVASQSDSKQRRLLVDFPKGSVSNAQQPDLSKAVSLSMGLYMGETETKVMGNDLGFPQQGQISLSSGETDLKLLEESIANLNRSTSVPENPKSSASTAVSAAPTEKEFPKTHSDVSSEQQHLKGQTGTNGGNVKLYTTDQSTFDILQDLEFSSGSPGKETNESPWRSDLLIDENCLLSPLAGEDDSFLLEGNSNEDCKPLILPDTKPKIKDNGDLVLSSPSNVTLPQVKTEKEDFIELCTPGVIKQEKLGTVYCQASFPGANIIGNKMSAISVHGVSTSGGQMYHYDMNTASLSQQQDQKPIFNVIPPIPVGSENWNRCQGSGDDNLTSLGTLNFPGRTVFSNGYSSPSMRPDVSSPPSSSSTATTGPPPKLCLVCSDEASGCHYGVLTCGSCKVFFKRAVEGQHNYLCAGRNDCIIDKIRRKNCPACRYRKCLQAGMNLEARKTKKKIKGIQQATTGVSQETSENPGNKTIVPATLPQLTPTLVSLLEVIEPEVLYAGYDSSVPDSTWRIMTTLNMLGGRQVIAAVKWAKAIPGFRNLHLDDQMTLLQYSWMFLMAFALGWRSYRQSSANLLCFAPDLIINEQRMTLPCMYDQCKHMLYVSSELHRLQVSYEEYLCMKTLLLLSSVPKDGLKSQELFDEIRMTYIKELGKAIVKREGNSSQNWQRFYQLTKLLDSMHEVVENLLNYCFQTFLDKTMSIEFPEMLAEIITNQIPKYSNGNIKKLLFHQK
Cytochrome P450 2C9 (Homo sapiens), sequence (P11712 whole entry, looked up): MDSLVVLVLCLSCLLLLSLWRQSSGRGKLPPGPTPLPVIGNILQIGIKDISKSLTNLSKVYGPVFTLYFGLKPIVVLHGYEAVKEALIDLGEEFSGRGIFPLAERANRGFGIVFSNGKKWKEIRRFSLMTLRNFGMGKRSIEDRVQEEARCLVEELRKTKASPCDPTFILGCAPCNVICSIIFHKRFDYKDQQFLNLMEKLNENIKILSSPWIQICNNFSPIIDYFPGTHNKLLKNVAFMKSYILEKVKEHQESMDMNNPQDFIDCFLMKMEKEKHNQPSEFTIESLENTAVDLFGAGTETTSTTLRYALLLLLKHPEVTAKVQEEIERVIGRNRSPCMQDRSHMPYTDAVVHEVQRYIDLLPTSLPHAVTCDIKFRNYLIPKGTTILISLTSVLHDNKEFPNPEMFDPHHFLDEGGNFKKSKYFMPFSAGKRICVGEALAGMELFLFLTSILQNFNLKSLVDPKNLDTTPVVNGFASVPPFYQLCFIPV
Cytochrome P450 3A4 (Homo sapiens), sequence (P08684 whole entry, looked up): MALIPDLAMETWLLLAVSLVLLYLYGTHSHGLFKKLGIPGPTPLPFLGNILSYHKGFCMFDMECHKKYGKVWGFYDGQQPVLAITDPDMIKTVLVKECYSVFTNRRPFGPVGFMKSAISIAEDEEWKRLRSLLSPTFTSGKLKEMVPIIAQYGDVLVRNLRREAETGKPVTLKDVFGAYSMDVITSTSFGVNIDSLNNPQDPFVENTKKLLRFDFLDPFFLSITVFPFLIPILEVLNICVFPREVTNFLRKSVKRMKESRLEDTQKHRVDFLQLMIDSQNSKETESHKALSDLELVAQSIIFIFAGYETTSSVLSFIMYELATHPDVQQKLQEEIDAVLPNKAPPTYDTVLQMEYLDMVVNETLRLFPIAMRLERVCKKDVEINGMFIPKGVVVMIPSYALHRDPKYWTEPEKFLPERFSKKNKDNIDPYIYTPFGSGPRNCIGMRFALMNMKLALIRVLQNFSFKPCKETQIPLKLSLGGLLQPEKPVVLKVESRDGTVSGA
Cytochrome P450 2C19 (Homo sapiens), sequence (P33261 whole entry, looked up): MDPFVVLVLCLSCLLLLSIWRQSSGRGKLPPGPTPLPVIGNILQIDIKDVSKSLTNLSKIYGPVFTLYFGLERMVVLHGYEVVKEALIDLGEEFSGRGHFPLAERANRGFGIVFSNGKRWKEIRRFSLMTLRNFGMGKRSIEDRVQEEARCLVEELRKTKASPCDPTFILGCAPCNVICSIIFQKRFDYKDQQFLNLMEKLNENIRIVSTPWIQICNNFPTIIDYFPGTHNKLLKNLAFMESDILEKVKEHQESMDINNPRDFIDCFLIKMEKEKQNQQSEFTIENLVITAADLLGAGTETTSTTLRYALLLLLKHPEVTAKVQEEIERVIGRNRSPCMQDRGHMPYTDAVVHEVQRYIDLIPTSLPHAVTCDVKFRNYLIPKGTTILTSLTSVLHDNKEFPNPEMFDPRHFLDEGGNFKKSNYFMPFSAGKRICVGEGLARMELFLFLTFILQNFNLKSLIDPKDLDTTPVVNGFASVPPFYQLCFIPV

In the case of `O=c1c(-c2cccs2)nc2cnc(Oc3ccccc3)nc2n1C1CC1`, the Potency in experiment [1] is greater than 11.4 µM; in experiment [3] it was 2.51 µM (active); in [5] it was greater than 9.22 µM; in experiment [6] it was greater than 46 µM; in experiment [8], 3.16 µM (active); in experiment [9], 3.16 µM (active). Besides, the activity change, negative = inhibition in experiment [2] is -6.67%; in [4], 22.4%. The Potency entry in experiment [7] is “inactive”.
As to `COc1ccc2c3c(ccc2c1)N[C@H](C(=O)O)CC3`, the Potency in experiment [1] was greater than 11.4 µM; in [3], 0.501 µM (active); in experiment [5], greater than 46 µM; in experiment [6] it was greater than 9.22 µM. Also, the activity change, negative = inhibition in experiment [2] was -4.14%. In addition, the activity, negative = inhibition in experiment [10] is -6.67%. In addition, the Potency entry in experiment [11] and in [7] was “inactive” throughout.
For `Cn1c(Sc2ccc(-c3cccnc3)n2C)ccc1-c1cccnc1`, the Potency in [1] was greater than 11.4 µM; in experiment [3], 0.398 µM (active); in experiment [5], greater than 46 µM; in experiment [6] it was greater than 9.22 µM. In addition, the values for the activity change, negative = inhibition in experiment [2] and in experiment [4] were 1.8% and -29.9%, respectively. Also, the Potency entry in experiment [7] and in experiment [12] was “inactive” in each case.
Take `O=C1[C@@H]2[C@@H](C(=O)N1c1ccc(OCc3ccccc3)cc1)[C@@H]1c3ccccc3[C@@H]2[n+]2ccccc21`: the Potency was greater than 11.4 µM in [1], greater than 46 µM in [5] and greater than 9.22 µM in experiment [6]. Also, in experiment [2], the activity change, negative = inhibition is -1.52%. Besides, the Potency entry in experiment [3], in experiment [11] and in [7] was “inactive” each time. Moreover, in [10], the activity, negative = inhibition is 4.93%.
As to `Oc1c(CN2CCN(c3ccccc3)CC2)cc(Br)c2cccnc12`, the Potency is greater than 11.4 µM in [1], 1.26 µM (active) in experiment [3], greater than 46 µM in [5] and greater than 9.22 µM in experiment [6]. Also, in [2], the activity change, negative = inhibition was 3.27%. Further, the activity, negative = inhibition in [10] is -0.132%. Moreover, the Potency entry in [11] and in experiment [7] was “inactive” throughout.
As for `CC1=c2c(oc3cc(O)c(Nc4c(C)cc(O)cc4O)c(C)c23)=CC(=O)C1=Nc1c(C)cc(O)cc1O`, the Potency in experiment [1] is greater than 11.4 µM; in experiment [3], 3.16 µM (active); in experiment [5], greater than 46 µM; in experiment [6], greater than 9.22 µM; in [8] it was 3.16 µM (active); in [13], 3.16 µM (active). Further, the results for the activity change, negative = inhibition in experiment [2] and in experiment [4] were -6.5% and -22.3%, respectively. Also, the Potency result in experiment [7] is “inactive”.
Turning to `O=C(Nc1cccc2cccnc12)[C@@H]1[C@@H](C(=O)O)[C@H]2CC[C@@H]1O2`, the Potency in experiment [1] was greater than 11.4 µM; in [5], greater than 46 µM; in [6] it was greater than 9.22 µM. Moreover, in experiment [2], the activity change, negative = inhibition was 6.33%. Further, the Potency result in experiment [3], in experiment [11] and in experiment [7] was “inactive” in each case. The activity, negative = inhibition in experiment [10] is -11%.
Consider `O=C(CSc1nc2ccccc2s1)c1sc2sc3ccccc3[n+]2c1O`, for which the Potency in experiment [1] was greater than 11.4 µM; in experiment [3], 5.01 µM (active); in experiment [5], greater than 46 µM; in [6], greater than 9.22 µM. Further, the activity change, negative = inhibition in [2] is -9.47%; in experiment [4], 6.64%. Also, the Potency result in experiment [11] and in [7] was “inactive” throughout. The activation in [9] is -16.9%.
Consider `COc1ncc2nc(CCc3ccccc3)c(=O)n(C)c2n1`, for which the Potency in experiment [1] is greater than 11.4 µM; in [3], 5.01 µM (active); in experiment [5] it was greater than 9.22 µM; in experiment [6] it was greater than 46 µM. The activity change, negative = inhibition in experiment [2] was -29.7%. In addition, the activity, negative = inhibition in experiment [10] is -1.2%. Also, the Potency entry in experiment [11] and in experiment [7] was “inactive” each time.
